# Source: the supplement of paper PMC8728848
# This excerpt belongs to a sample that is enriched for the strongest signals.
# How the values were obtained:
# Assay in all cases: glycan array binding signal (z-score within array); higher = stronger binding
# Conditions in all cases: glycan notation: IUPAC condensed, linker removed
# [1] = target: Fuc(a1-2)Gal(b1-3)GalNAc(b1-4)[Neu5Ac(a2-3)]Gal(b1-4)Glc
# Summary of the method: (§1)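 Glycan array data were curated from 3228 arrays in the Consortium for Functional Glycomics database and kept only where the protein sequence was available. Glycan names were converted to IUPAC-condensed notation, and columns mapping to the same glycan were averaged. The binding signal is a within-array Z-score, averaged across arrays of the same protein sequence at different concentrations or buffers and across linkers. Negative Z-scores can be read as non-binding.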
# Fuc(a1-2)Gal(b1-4)Glc6S = target: Fuc(a1-2)Gal(b1-4)Glc6S
# Summary of the method: as §1
# Fuc(a1-2)Gal(b1-4)GlcNAc = target: Fuc(a1-2)Gal(b1-4)GlcNAc
# Summary of the method: as §1
# [2] = target: Fuc(a1-2)Gal3S(b1-4)GlcNAc
# Summary of the method: as §1
# [3] = target: Fuc(a1-2)[Gal(a1-3)]Gal(b1-3)GlcNAc(b1-3)GalNAc
# Summary of the method: as §1
# [4] = target: Fuc(a1-2)[Gal(a1-3)]Gal(b1-3)GlcNAc(b1-6)GalNAc
# Summary of the method: as §1
# [5] = target: Fuc(a1-2)[Gal(a1-3)]Gal(b1-4)Glc
# Summary of the method: as §1
# [6] = target: Fuc(a1-2)[Gal(a1-3)]Gal(b1-4)GlcNAc(b1-2)Man(a1-3)[Fuc(a1-2)[Gal(a1-3)]Gal(b1-4)GlcNAc(b1-2)Man(a1-6)]Man(b1-4)GlcNAc(b1-4)[Fuc(a1-6)]GlcNAc
# Summary of the method: as §1
# [7] = target: Fuc(a1-2)[GalNAc(a1-3)]Gal(b1-3)GlcNAc(b1-3)GalNAc
# Summary of the method: as §1
# [8] = target: Fuc(a1-2)[GalNAc(a1-3)]Gal(b1-4)GlcNAc(b1-3)GalNAc
# Summary of the method: as §1
# [9] = target: Fuc(a1-2)[GalNAc(a1-3)]Gal(b1-4)GlcNAc(b1-6)GalNAc
# Summary of the method: as §1
# [10] = target: Fuc(a1-2)[GalNAc(a1-3)]Gal(b1-4)[Fuc(a1-3)]GlcNAc(b1-3)GalNAc
# Summary of the method: as §1
# [11] = target: Fuc(a1-3)[Gal(b1-4)]GlcNAc(b1-3)Gal(b1-3)[Fuc(a1-4)]GlcNAc
# Summary of the method: as §1
# [12] = target: Fuc(a1-3)[Gal3S(b1-4)]GlcNAc6S
# Summary of the method: as §1
# [13] = target: Fuc(a1-3)[GalNAc(b1-4)]GlcNAc
# Summary of the method: as §1
# Gal(a1-4)GlcNAc = target: Gal(a1-4)GlcNAc
# Summary of the method: as §1
# Gal(b1-3)Gal = target: Gal(b1-3)Gal
# Summary of the method: as §1
# Gal(b1-3)Gal(b1-4)GlcNAc = target: Gal(b1-3)Gal(b1-4)GlcNAc
# Summary of the method: as §1
# [14] = target: Gal(b1-3)GalNAc(b1-4)Gal(b1-4)Glc
# Summary of the method: as §1
# Gal(b1-3)GlcNAc = target: Gal(b1-3)GlcNAc
# Summary of the method: as §1
# [15] = target: Gal(b1-3)GlcNAc(b1-6)Gal(b1-4)GlcNAc
# Summary of the method: as §1
# [16] = target: Gal(b1-4)GlcNAc(b1-2)[Gal(b1-4)GlcNAc(b1-4)]Man(a1-3)[Gal(b1-4)GlcNAc(b1-2)Man(a1-6)]Man(b1-4)GlcNAc(b1-4)GlcNAc
# Summary of the method: as §1
# [17] = target: Gal(b1-4)GlcNAc(b1-2)[Gal(b1-4)GlcNAc(b1-6)]Man(a1-6)[Gal(b1-4)GlcNAc(b1-2)Man(a1-3)]Man(b1-4)GlcNAc(b1-4)GlcNAc
# Summary of the method: as §1
# [18] = target: Gal(b1-4)GlcNAc(b1-3)Gal(b1-4)GlcNAc(b1-3)Gal(b1-4)GlcNAc(b1-3)Gal(b1-4)GlcNAc(b1-3)Gal(b1-4)GlcNAc(b1-2)Man(a1-3)[Gal(b1-4)GlcNAc(b1-3)Gal(b1-4)GlcNAc(b1-3)Gal(b1-4)GlcNAc(b1-3)Gal(b1-4)GlcNAc(b1-3)Gal(b1-4)GlcNAc(b1-2)Man(a1-6)]Man(b1-4)GlcNAc(b1-4)[Fuc(a1-6)]GlcNAc
# Summary of the method: as §1
# [19] = target: Gal(b1-4)GlcNAc(b1-3)Gal(b1-4)GlcNAc(b1-3)Gal(b1-4)GlcNAc(b1-3)Gal(b1-4)GlcNAc(b1-3)Gal(b1-4)GlcNAc(b1-2)[Gal(b1-4)GlcNAc(b1-3)Gal(b1-4)GlcNAc(b1-3)Gal(b1-4)GlcNAc(b1-3)Gal(b1-4)GlcNAc(b1-3)Gal(b1-4)GlcNAc(b1-6)]Man(a1-6)[Gal(b1-4)GlcNAc(b1-3)Gal(b1-4)GlcNAc(b1-3)Gal(b1-4)GlcNAc(b1-3)Gal(b1-4)GlcNAc(b1-3)Gal(b1-4)GlcNAc(b1-2)Man(a1-3)]Man(b1-4)GlcNAc(b1-4)[Fuc(a1-6)]GlcNAc
# Summary of the method: as §1
# [20] = target: Gal(b1-4)GlcNAc(b1-3)[Fuc(a1-3)GlcNAc(b1-6)]Gal(b1-4)Glc
# Summary of the method: as §1
# Gal3S(b1-4)Glc = target: Gal3S(b1-4)Glc
# Summary of the method: as §1
binder,measurement,setting,value
Pwp1 (Candida glabrata) (protein) MGSSHHHHHHSSGLVPRGSHMASANPISITNVCQFPDNWARTAGFQATTVRLGLTIASNTYKELLNYPGLFNFATQKATVTQPNFSISGFPFFTGLYGLTVWPINLLVELQGYFVPPESGNYTFTLQGSDDAAILFFANPSTFACGSQNDWPQPREADITVTDTLVPSRTLYLVKGVAYPIRIAYYNGSGDGKLNVSFKDPSGTTHTDWKGYVWQYSNTCSTCTYT,glycan array binding signal (z-score),[1],2.14
same,glycan array binding signal (z-score),Fuc(a1-2)Gal(b1-4)Glc6S,-0.871
same,glycan array binding signal (z-score),Fuc(a1-2)Gal(b1-4)GlcNAc,0.296
same,glycan array binding signal (z-score),[2],0.714
same,glycan array binding signal (z-score),[3],0.778
same,glycan array binding signal (z-score),[4],0.51
same,glycan array binding signal (z-score),[5],-0.087
same,glycan array binding signal (z-score),[6],0.301
same,glycan array binding signal (z-score),[7],2.44
same,glycan array binding signal (z-score),[8],2.36
same,glycan array binding signal (z-score),[9],0.906
same,glycan array binding signal (z-score),[10],-0.825
same,glycan array binding signal (z-score),[11],3.12
same,glycan array binding signal (z-score),[12],1.94
same,glycan array binding signal (z-score),[13],-1.67
same,glycan array binding signal (z-score),Gal(a1-4)GlcNAc,0.974
same,glycan array binding signal (z-score),Gal(b1-3)Gal,0.861
same,glycan array binding signal (z-score),Gal(b1-3)Gal(b1-4)GlcNAc,-0.314
same,glycan array binding signal (z-score),[14],1.92
same,glycan array binding signal (z-score),Gal(b1-3)GlcNAc,0.448
same,glycan array binding signal (z-score),[15],-1.46
same,glycan array binding signal (z-score),[16],-0.345
same,glycan array binding signal (z-score),[17],0.454
same,glycan array binding signal (z-score),[18],-0.637
same,glycan array binding signal (z-score),[19],-3.11
same,glycan array binding signal (z-score),[20],-1
same,glycan array binding signal (z-score),Gal3S(b1-4)Glc,0.803
